PrPC TRFRET = inhibitors of human cell surface prion protein PrPC. P04156. TR-FRET read-out. 370,000 compounds, 0.43% hits. inhibition, % at 13.8 µM. AID 720596; in the data active = inhibition above about 24%; also: 0% = median of the test wells and 100% = reference compound wells
FBA Mtb inh = inhibitors of M. tuberculosis fructose-bisphosphate aldolase. P9WQA3. purified M. tuberculosis FBA, fluorescence read-out. inhibition, % at 1 µM. 360,000 compounds, 2.3% hits; in the data active = inhibition above about 27%;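 also: 0% = vehicle and 100% = reference inhibitor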
GDH-TPI inh = counter-screen for M. tuberculosis FBA inhibitors: GDH-TPI coupled enzymes. 360,000 compounds, 1.2% hits. GDH-TPI coupled enzyme counterscreen, NADH absorbance. inhibition, % at 4.8 µM; in the data active = inhibition above about 30%;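 also: 0% = DMSO wells and 100% = wells lacking the enzyme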
TcdB inh = inhibitors of Clostridioides difficile toxin B glycohydrolase; AID 652162; TcdB glycohydrolase enzymatic assay, plate reader; 350,000 compounds, 0.24% hits; inhibition, % at 9.99 µM; P18177; in the data active = inhibition above about 10%
Yp Topo-I inh = inhibitors of Yersinia pestis topoisomerase I; 360,000 compounds, 0.064% hits; Y. pestis Topo-I cleavage product accumulation, plate reader; activity, % at 10 µM; AID 504884; in the data active = activity above about 50%, passing the limit was not always enough
An asterisk follows results filed as active; nt = not tested or not shown; + = active, no number. Rows were chosen to be rich in hits. Some 3.2% of all compounds tested hit in one or more screens of this group.

SMILES	PrPC TRFRET	FBA Mtb inh	GDH-TPI inh	TcdB inh	Yp Topo-I inh
COCCn1c(=N)c(C(=O)NCc2ccco2)cc2c(=O)n3ccccc3nc21	-45	138*	3	nt	18
C[C@@H]1CN([C@@H](C)CO)C(=O)c2cc(C#CC(C)(C)O)cnc2O[C@H]1CN(C)C(=O)CC1CC1	nt	nt	nt	1	nt
COCC(=O)N1CCCC(C(=O)c2ccc3c4c(cccc24)CC3)C1 (stereo unspecified)	-1	27	39*	0	2
COc1ccc2oc(C(=O)OCC(=O)N(Cc3ccccc3)C(C)(C)C)c(C)c2c1	0	9	3	1	10
O=C(NC(=S)Nc1ccccc1N1CCOCC1)c1sc2ccccc2c1Cl	8	-3	-3	nt	2
Cc1cc2nc(-c3ccc(NC(=O)C(C)C)cc3)oc2cc1C	1	138*	10	nt	7
CC(=O)OC(C)(C)/C=C/C(=O)C(C)(O)C1C(O)CC2(C)C3CC=C4C(CC(O)C(=O)C4(C)C)C3(C)C(=O)CC12C (stereo unspecified)	34*	-2	1	0	24
Cc1cc(=O)oc2cc(OCC(O)CN3CCc4ccccc4C3)ccc12 (stereo unspecified)	-1	50*	14	nt	1
COc1cccc2cc(C(C)=O)c(=O)oc12	3	1	-4	nt	5
CS(=O)(=O)N1[C@@H](C#N)[C@@H](c2ccccc2-c2ccccc2)[C@@H]1CO	nt	nt	nt	-1	nt
CCOC(=O)C(/C=C(\C#N)C(=O)OCC)=C(/N)N1CCN(c2ccc(Cl)cc2)CC1	3	-1	59*	nt	-4
Cc1ccc(-c2cc(-c3ccccc3)nc(N)c2C#N)o1	-11	133*	-2	1	6
O=C(NCCCn1ccnc1)/C(=C/c1ccc(Cl)cc1)NC(=O)c1ccccc1	-4	1	-5	-1	-7
COc1ccc2[nH]c3c(=O)n(CCCN4CCOCC4)cnc3c2c1	2	157*	22	3	35
Cc1ccc(S(=O)(=O)Nc2ccc3c(c2)C(=O)N([C@H](C)CO)C[C@H](C)[C@@H](CN(C)Cc2ccc4c(c2)OCO4)O3)cc1	nt	nt	nt	1	nt
CCNc1nc(NC(C)C)nc(Nn2cnnc2)n1	-2	-1	0	nt	-7
O=C1CN(Cc2ccccc2)C[C@H]2[C@@H](c3ccc(-c4cccnc4)cc3)[C@H](CO)N12	nt	nt	nt	-1	nt
COc1cc(C=NCc2ccccc2)ccc1O	-3	-2	42*	-1	-2
ONC(=Nc1ccccc1Cl)c1ccccc1Cl	-5	-1	-16	17*	1
C(=N\n1cncn1)/c1ccc(N2CCOCC2)cc1	-12	-3	46*	nt	-7
Cn1cncc1C#Cc1ccc2cc(CCCO)oc(=O)c2c1	-5	47*	34*	-1	-5
CCc1cc(C(=O)N/N=C/c2c(C)[nH]c3ccccc23)cs1	-4	4	32*	nt	-27
CCCc1cc(=O)oc2c3c(cc(OCC(=O)NCCN4CCOCC4)c12)OC(C)(C)CC3	1	180*	11	0	3
Cc1ccccc1Oc1nc2c(C)cccn2c(=O)c1/C=C(\C#N)C(=O)NC1CCS(=O)(=O)C1 (stereo unspecified)	3	34*	10	1	27
COc1ccc(NC(=O)CN(C)C(=O)c2cccc(NS(=O)(=O)c3ccc(Br)cc3)c2)cc1	8	-2	2	16*	25
SMILES	PrPC TRFRET	FBA Mtb inh	GDH-TPI inh	TcdB inh	Yp Topo-I inh
O=C1NC(Cc2ccccc2)c2nc3ccccc3c(=O)n2-c2cc3ccccc3cc21 (stereo unspecified)	2	-1	-5	1	51*
CC(C)C(=O)Nc1ccc2c(c1)C(=O)N(C)[C@H]1CC[C@@H](CC(=O)NCC3CC3)O[C@H]1CO2	nt	nt	nt	-2	nt
N#C[C@H]1[C@H](c2ccccc2)[C@H](CO)N1C(=O)c1ccc2c(c1)OCO2	nt	nt	nt	0	nt
CCc1cc2c(=O)c(-c3nc4ccccc4n3C)c(C)oc2c(CN(CC)CC)c1O	5	14	16	nt	1
Cc1onc(-c2ccccc2)c1C(=O)NNC(=S)NC(=O)/C=C/c1cccs1	4	0	63*	nt	6
CCCCNC(=O)c1cc2c(=O)n(CC)c3ccccc3c2s1	-10	7	12	0	0
COCCCn1c(=N)c(C(=O)NCc2ccc3c(c2)OCO3)cc2c(=O)n3cccc(C)c3nc21	-11	-2	4	0	-5
Cc1cccn2c(=O)c3cc(C#N)c(=NC(=O)c4cccs4)n(CCCOC(C)C)c3nc12	-6	+	12	0	-3
C[C@@H]1CCCCO[C@H](CN(C)C(=O)c2ccncc2)[C@@H](C)CN([C@H](C)CO)C(=O)c2cc(NC(=O)Cc3ccccc3)ccc2O1	nt	nt	nt	0	nt
Cc1cc(=O)oc2c(CN3CCCCC3)c(O)ccc12	2	nt	16	1	3
C[C@@H]1CN([C@H](C)CO)C(=O)Cc2cc(NS(=O)(=O)c3ccccc3)ccc2O[C@H]1CN(C)C	nt	nt	nt	-3	nt
COc1cc2cc(CN(CCCO)S(=O)(=O)c3ccccc3Cl)c(=O)[nH]c2cc1OC	nt	19	-3	1	9
Cc1c(CCC(C)C)c(=O)n2c([nH]c3ccccc32)c1C#N	nt	24	3	nt	-9
CNc1ccc(-c2ccccc2OC)cn1	7	114*	22	0	2
CCOc1ccc(-n2c(C)cc(/C=N/Nc3nc(C)cc(=O)[nH]3)c2C)cc1	0	3	36*	1	2
Cc1ccc(OCc2cc(C(=O)NCc3ccc(OC(F)(F)F)cc3)no2)cn1	5	0	1	4	22
CN(C)c1ccc(/C=N/NC(=O)CNC(=O)c2ccncc2)cc1	-3	5	33*	-1	-1
CSc1nc(N)nc(-c2cccs2)c1C#N	19	1	22	nt	2
COc1cc(N)c2ncccc2c1Cl	-6	46*	12	-10	5
Cc1ccc(C(=O)Nc2scc(-c3ccccc3)c2C(=O)O)cc1	-1	7	4	12*	2
COc1cc(/C=C2\SC(=O)NC2=O)ccc1Oc1ccc([N+](=O)[O-])cn1	2	-1	36*	1	-9
O=C(C[C@H]1C=C[C@H](NC(=O)Nc2ccc(C(F)(F)F)cc2)[C@H](CO)O1)NCc1cc(F)cc(F)c1	nt	nt	nt	0	nt
Cc1c(Nc2nc3ccccc3nc2N2CCN(c3ccccc3)CC2)c(=O)n(-c2ccccc2)n1C	1	1	8	nt	4
O=C(C[C@H]1CC[C@H]2[C@@H](COC[C@H](O)CN2S(=O)(=O)c2ccc(F)cc2)O1)N[C@@H]1CCN(Cc2ccccc2)C1	nt	nt	nt	-1	nt
Oc1nc(Nc2cccc(Cl)c2)sc1/C=C1\C=Nc2ccccc21	-5	-3	25	0	5
CCNC(=O)C[C@@H]1C=C[C@@H](NC(=O)C2CC2)[C@@H](CO)O1	nt	nt	nt	0	nt

Bioassay records from PubChem BioAssay.
